For some assays here: Measured potencies and affinities stand elsewhere.
Key:
Parameters in all cases: scale not given: direction of the effect not stated beside the values
[1] = target: Protein translocase subunit SecA (Escherichia coli (strain K12)) (UniProt P10408); assay: Assay to Identify E. coli SecA ATPase Inhibitors; type: functional; conditions: 30 µM
[2] = target: T1, Ubiquitin-activating enzyme e1, putative (Leishmania donovani (strain BPK282A1)) (UniProt E9BSI1); assay: Leishmania donovani Ubiquitin Activating Enzyme (LdE1); type: functional; conditions: 30 µM
T1 sequence (whole entry): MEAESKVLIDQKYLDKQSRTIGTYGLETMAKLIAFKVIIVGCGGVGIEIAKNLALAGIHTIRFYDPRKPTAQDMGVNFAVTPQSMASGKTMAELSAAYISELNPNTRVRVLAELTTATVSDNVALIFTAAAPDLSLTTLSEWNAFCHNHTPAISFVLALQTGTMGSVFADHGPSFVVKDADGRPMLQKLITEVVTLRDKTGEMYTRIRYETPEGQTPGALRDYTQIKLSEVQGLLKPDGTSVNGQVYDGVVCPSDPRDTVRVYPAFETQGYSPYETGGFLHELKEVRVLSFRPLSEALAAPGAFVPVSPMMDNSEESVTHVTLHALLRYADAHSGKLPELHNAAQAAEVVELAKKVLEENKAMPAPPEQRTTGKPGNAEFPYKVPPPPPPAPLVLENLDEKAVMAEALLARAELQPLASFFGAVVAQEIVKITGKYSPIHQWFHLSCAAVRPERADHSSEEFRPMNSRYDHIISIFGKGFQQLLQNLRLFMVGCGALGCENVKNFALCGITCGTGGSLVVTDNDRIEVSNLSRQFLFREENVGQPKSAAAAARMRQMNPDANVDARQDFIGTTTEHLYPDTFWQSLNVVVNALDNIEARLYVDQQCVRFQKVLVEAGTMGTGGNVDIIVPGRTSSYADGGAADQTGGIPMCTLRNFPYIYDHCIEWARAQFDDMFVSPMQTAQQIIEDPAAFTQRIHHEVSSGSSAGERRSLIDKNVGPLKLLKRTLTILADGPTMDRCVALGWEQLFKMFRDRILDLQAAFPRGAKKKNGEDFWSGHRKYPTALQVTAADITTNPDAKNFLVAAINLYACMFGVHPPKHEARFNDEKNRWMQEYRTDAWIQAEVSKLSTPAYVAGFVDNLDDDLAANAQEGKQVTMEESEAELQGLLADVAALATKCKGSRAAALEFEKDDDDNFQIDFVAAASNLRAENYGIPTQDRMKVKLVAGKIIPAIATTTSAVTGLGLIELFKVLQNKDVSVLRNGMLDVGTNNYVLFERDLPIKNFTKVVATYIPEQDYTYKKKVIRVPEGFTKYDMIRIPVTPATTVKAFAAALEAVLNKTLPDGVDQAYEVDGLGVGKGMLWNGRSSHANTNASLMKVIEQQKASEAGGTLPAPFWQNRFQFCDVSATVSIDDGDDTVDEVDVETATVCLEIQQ

[3] = target: AMP-activated protein kinase, AMPK (Homo sapiens) (UniProt P54646+O43741+P54619+Q9UGJ0+Q9Y478+Q13131+Q9UGI9); assay: AMP-dependent Kinase enzyme assay. An in vitro enzyme assay that detects ADP turnover that is directly proportional to AMPK activity. This uses naive AMPK that is activated during the assay with MK-8722; type: functional; conditions: 30 µM
[4] = target: Sialic acid-binding Ig-like lectin 9 (Homo sapiens) (UniProt Q9Y336); assay: Hs-Siglec9 ALPHAscreen SOP 20170721; conditions: 10 µM
Chain of Sialic acid-binding Ig-like lectin 9 (Homo sapiens) (Q9Y336 whole entry): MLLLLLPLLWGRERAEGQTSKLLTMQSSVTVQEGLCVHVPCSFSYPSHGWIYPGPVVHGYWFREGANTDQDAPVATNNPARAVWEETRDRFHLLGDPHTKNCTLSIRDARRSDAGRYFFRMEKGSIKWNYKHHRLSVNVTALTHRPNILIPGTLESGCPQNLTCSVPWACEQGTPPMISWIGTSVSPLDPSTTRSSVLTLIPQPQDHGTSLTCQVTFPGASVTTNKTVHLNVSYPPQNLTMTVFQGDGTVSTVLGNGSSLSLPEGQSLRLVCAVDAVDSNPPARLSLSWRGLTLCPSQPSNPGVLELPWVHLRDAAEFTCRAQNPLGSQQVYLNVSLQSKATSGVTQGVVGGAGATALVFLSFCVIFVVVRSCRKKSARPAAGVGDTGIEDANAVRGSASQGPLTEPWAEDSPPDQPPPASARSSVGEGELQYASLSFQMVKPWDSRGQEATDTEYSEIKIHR

Trypanosoma cruzi = assay: Trypanosoma cruzi phosphomannomutase and mannose-1-phosphate guanylyltransferase assay; type: functional; conditions: 10 µM
[5] = target: T2, Arginase-2, mitochondrial (Homo sapiens) (UniProt P78540); assay: in vitro enzyme assay to detect the production of urea directly proportional to the activity of Arginase II; type: functional; conditions: 33.3 µM; note: in the data most compounds retested in dose-response had high values
T2 sequence (whole entry): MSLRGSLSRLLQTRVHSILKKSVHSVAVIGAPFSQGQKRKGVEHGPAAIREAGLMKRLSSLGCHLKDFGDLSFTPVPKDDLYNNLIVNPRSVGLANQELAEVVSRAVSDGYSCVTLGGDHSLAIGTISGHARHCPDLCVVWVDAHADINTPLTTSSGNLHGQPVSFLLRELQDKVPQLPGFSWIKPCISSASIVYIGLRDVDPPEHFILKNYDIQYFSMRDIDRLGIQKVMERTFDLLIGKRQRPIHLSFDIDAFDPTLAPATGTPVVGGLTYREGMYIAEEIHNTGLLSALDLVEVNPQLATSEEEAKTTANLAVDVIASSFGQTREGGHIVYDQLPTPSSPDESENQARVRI

[6] = target: T3, Proteasome subunit beta (Trypanosoma cruzi) (UniProt O96673); assay: Trypanosoma cruzi proteasome chymotrypsin-like activity (TcProtChymo) assay.; note: in the data most compounds retested in dose-response had high values; type: functional; conditions: 9.37 µM
T3 sequence (whole entry): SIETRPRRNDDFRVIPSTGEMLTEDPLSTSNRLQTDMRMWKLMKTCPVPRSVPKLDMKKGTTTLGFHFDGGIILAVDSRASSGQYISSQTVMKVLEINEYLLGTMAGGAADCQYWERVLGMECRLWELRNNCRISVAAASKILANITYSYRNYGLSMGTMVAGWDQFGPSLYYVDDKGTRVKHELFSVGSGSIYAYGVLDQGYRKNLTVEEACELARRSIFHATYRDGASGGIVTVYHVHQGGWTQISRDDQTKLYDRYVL

Homo sapiens = species on record: Homo sapiens; assay: To identify inhibition of the IFN signalling (Jak-Stat) pathway via expression of an eGFP reporter gene under the control of an IFN-stimulated response element (ISRE) containing MxA promoter.; type: functional; conditions: 30 µM
[7] = target: T4, Tyrosyl-tRNA synthetase, putative (Trypanosoma cruzi (strain CL Brener)) (UniProt Q4DSP6); assay: Trypanosoma cruzi tyrosyl tRNA synthetase (TcYRS) _High Tyrosine SOP; type: functional; conditions: 30 µM; note: in the data most compounds retested in dose-response had high values
T4 sequence (whole entry): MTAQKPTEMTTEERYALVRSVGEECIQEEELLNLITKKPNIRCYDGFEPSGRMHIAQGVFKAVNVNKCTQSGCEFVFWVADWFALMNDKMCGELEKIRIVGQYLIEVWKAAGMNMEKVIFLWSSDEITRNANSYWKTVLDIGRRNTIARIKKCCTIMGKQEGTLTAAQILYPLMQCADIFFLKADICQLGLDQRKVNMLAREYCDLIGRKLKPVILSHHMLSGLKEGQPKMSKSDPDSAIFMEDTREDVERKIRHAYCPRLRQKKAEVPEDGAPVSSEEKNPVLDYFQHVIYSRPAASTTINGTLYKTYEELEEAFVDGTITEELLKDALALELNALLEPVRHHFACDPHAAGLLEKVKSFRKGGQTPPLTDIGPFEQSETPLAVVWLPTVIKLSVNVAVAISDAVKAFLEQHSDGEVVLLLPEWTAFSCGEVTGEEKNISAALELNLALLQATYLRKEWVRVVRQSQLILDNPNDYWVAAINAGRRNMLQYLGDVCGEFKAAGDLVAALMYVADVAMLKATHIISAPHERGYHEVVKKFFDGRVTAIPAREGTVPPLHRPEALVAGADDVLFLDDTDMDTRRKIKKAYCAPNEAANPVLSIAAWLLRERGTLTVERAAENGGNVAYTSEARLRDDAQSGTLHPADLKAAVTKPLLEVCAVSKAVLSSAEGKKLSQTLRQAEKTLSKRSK

[8] = target: T4, Tyrosyl-tRNA synthetase, putative (Trypanosoma cruzi (strain CL Brener)); assay: Trypanosoma cruzi tyrosyl tRNA synthetase (TcYRS) SOP; type: functional; conditions: 30 µM
[9] = target: Chromo domain-containing protein 1 (Saccharomyces cerevisiae (strain ATCC 204508 / S288c) (Baker's yeast)) (UniProt P32657); assay: ScCHD-1 Enzyme Inhibition Assay; type: functional; conditions: 30 µM; note: in the data most compounds retested in dose-response had high values
Chain of Chromo domain-containing protein 1 (Saccharomyces cerevisiae (strain ATCC 204508 / S288c) (Baker's yeast)) (P32657 whole entry, the tested form may be a part): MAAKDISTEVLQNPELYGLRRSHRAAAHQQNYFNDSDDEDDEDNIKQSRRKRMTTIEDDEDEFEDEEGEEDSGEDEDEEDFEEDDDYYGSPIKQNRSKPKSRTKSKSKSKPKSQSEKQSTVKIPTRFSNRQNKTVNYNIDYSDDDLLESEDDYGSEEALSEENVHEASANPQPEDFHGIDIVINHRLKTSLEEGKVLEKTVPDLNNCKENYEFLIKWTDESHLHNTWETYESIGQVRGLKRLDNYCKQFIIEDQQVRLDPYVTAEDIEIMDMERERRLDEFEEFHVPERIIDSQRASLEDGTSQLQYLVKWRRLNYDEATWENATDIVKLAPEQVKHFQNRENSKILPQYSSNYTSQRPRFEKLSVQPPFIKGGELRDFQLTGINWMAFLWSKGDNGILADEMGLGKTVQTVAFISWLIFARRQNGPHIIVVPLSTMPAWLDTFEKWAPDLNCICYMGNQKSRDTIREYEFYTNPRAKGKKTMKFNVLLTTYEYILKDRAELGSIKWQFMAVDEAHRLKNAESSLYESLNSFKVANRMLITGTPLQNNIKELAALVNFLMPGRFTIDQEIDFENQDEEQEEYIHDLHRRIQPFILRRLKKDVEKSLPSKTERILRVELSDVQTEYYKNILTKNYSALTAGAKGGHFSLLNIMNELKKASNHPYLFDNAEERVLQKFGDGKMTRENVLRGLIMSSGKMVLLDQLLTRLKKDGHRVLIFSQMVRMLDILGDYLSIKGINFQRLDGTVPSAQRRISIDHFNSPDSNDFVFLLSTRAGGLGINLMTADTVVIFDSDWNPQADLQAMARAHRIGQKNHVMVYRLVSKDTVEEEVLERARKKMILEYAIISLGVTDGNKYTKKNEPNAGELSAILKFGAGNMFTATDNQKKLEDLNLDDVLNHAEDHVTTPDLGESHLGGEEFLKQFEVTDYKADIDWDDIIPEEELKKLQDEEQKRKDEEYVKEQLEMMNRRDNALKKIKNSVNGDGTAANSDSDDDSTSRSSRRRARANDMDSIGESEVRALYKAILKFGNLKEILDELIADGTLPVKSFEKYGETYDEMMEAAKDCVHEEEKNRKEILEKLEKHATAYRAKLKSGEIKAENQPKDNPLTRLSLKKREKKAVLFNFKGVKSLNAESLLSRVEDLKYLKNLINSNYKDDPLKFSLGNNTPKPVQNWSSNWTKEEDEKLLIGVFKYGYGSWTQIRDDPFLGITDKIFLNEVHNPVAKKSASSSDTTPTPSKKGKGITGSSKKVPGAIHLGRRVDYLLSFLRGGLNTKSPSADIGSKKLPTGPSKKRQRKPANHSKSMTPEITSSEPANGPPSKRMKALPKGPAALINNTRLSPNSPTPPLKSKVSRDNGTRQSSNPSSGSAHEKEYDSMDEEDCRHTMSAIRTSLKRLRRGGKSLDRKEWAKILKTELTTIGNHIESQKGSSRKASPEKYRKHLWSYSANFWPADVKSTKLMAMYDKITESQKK

Chain of Protein translocase subunit SecA (Escherichia coli (strain K12)) (P10408 whole entry): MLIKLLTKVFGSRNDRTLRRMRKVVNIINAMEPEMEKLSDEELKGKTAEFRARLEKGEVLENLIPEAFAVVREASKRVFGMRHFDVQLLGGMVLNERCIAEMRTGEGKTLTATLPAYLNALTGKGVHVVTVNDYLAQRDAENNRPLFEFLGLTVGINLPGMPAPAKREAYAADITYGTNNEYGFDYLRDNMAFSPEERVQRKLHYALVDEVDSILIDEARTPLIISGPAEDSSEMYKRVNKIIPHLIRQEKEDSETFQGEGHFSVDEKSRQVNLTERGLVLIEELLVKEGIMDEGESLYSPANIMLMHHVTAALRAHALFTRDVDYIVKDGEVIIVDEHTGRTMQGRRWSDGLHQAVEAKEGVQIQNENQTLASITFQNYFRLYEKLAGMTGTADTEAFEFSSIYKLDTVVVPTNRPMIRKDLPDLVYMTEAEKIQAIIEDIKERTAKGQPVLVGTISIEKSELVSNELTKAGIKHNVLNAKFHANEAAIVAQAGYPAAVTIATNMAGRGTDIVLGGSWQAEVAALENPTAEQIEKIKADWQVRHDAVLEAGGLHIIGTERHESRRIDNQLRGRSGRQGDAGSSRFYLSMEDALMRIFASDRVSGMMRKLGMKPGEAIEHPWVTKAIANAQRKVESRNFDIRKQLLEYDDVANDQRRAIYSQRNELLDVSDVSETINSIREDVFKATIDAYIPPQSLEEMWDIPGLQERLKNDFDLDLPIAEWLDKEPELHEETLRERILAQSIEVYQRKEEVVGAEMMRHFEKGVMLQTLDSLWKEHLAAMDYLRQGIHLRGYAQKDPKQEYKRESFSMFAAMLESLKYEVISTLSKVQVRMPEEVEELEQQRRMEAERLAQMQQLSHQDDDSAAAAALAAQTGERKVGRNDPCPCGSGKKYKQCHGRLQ

SMILES | Percent Effect [1] [%] | Percent Effect [2] [%] | Percent Effect [3] [%] | Percent Effect [4] [%] | Percent Effect (Trypanosoma cruzi) [%] | Percent Effect [5] [%] | Percent Effect [6] [%] | Percent Effect (Homo sapiens) [%] | Percent Effect [7] [%] | Percent Effect [8] [%] | Percent Effect [9] [%]
COc1cccc(CN2CCOC(Cn3nc(C)cc3C)C2)c1 (configuration not stated) | -1.25 | 2.7 | 25.1 | -0.918 | -4.88 | 1.67 | 18.2 | -11.1 | 7.92 | 15.8 | 8.67
O=C(c1ccnnc1)N1CCN2C[C@H](Oc3cccc(F)c3)C[C@H]2C1 | -1.92 | 8 | -1.06 | 6.61 | -2.7 | -20.2 | 1.37 | -0.178 | -2.08 | 10 | -6.63
CC(=O)N1CCCC1c1nccc(C)n1 (configuration not stated) | -4.82 | 8 | 9.75 | 7.48 | -0.984 | 3.5 | 4.67 | 3.01 | 3.19 | 11.5 | -1.52
O=C(COc1coc(CN2CCCCC2)cc1=O)NCc1ccccc1 | -1.81 | 7.89 | 6.63 | 2.03 | -4.38 | -4.73 | 18.5 | -0.295 | 4.25 | 10.4 | -5.41
CCOc1ccc(S(=O)(=O)NC(=O)CCC2CCCO2)cc1 (configuration not stated) | -3.8 | 13.5 | -7.18 | -5.67 | 0.283 | -5.21 | 17.5 | 1.86 | 10.3 | 18.5 | -9.06
Cc1ccc(C(=O)NC2CCN(C(=O)Nc3ccccn3)CC2)o1 | -3.11 | 10.4 | -3.63 | -17.5 | -7.15 | -2.32 | 6.71 | 9.29 | 2.86 | 14.1 | -18.9
Cc1csc2c(=O)n3c(nc12)CCN(C(=O)c1cccnc1)CC3 | -2.51 | 9.46 | 13.3 | -1.07 | 4.94 | -1.16 | 8.27 | 4.21 | 4.3 | 6.49 | -13
CCC1=N[C@@]2(CC[C@@H]3CN(S(=O)(=O)CC)C[C@@H]32)C(=O)N1CC(C)C | -2.87 | 2.6 | -1.61 | 11.1 | -0.493 | -1.94 | 0.348 | 18.4 | 2.12 | 8.97 | -4.63
CCn1ncnc1C(NC(=O)CC1CCN(C(C)C)CC1)C1CC1 (configuration not stated) | -12.1 | -2.7 | -3.06 | -6.3 | -6.16 | -1.74 | 3.18 | -5.64 | -2.15 | 1.24 | -3.37
CNc1cc(CCNC(=O)c2cccnc2)nc(-c2ccncc2)n1 | -1.87 | 9.46 | 12.1 | 1.21 | -6.13 | 2.09 | 12 | -0.444 | 4.3 | 6.49 | -5.16
CC(NC1(CNC(=O)CC(C)(C)C)CCOCC1)c1ccccc1 (configuration not stated) | -5.63 | 8.11 | 1.15 | 15.6 | -0.684 | 4.22 | 9.19 | -9.78 | 3.23 | 11.1 | -2.98
CC(=O)N1CCCN(Cc2csc(-c3ncccn3)n2)CC1 | -0.976 | 13.2 | -3.37 | -1 | -3.02 | 3.55 | 20.4 | 12 | 6.38 | 18.2 | -3.23
COCC1CN(S(C)(=O)=O)Cc2ncn(CC3CC3)c21 (configuration not stated) | -4.92 | 13.5 | -0.0233 | -3.08 | -5.38 | 0.248 | 14.2 | 27.2 | 4.3 | 8.64 | -3.62
c1cnn(CC2CN(Cc3ccc(-n4ccnc4)cc3)CCO2)c1 (configuration not stated) | -2.02 | 17.7 | -6.89 | 4.49 | 3.68 | 0.76 | 6.14 | 0.886 | 9.36 | 24.1 | -2.59
CCc1noc(C(C)N(C)CC(=O)Nc2cccc(C)n2)n1 (configuration not stated) | 0.372 | 0 | 5.73 | 0.963 | -0.979 | 0.909 | 7.28 | 0.0607 | -1.07 | 0 | 2.92
CCc1nc(CC(=O)NCC(Cc2ccc(F)cc2)C(N)=O)cs1 (configuration not stated) | -8.91 | 5.26 | -6.2 | 10.1 | 7.89 | -3.55 | -2.21 | 11.5 | 4.25 | 13 | -14.4
O=C(NCc1cc[nH]n1)NCC(c1ccco1)N1CCCC1 (configuration not stated) | -3.53 | 8.11 | -2.2 | 17.4 | 1.66 | -0.744 | 12.4 | 7.09 | 5.38 | 11.1 | -2.11
CCOCC1CN(C)Cc2cnn(CC3CCCC3)c21 (configuration not stated) | 0.927 | 5.48 | 0.312 | 7.92 | 7.14 | 2 | 9.68 | -29.3 | 7.29 | 11.1 | -3.7
COc1c(CNC2CCCOc3ccccc32)c(C)nn1C (configuration not stated) | -6.71 | 5.41 | -2.77 | 4.94 | 3.81 | 3.23 | 8.5 | -6.93 | 6.45 | 11.1 | -1.97
NS(=O)(=O)CCNC(=O)C1(c2ccc(Br)cc2)CC1 | 2.05 | 7.79 | -1.42 | 6.68 | 4.23 | -13.8 | 13 | -0.291 | 2.15 | 16.1 | -2.63
CCc1nccn1C1CCCN(C(=O)c2ccc3nncn3c2)C1 (configuration not stated) | -5.07 | 7.79 | -4.63 | 9.34 | 5.06 | -1.78 | 2.03 | 9.22 | 6.8 | 19.5 | -7.6
N#Cc1ccccc1OCCN1CCCC1Cn1cccn1 (configuration not stated) | -0.713 | -5.41 | -5.48 | 8.98 | 5.75 | -3.61 | -5.22 | -12.9 | 2.46 | 11.1 | -5.36

From ChEMBL document CHEMBL3988442, “University of Dundee, Small-Polar-MMV Screening Library” (2021)
